# According to the supplement of paper PMC3334620:
# Whole data set: some 33,000 sequences, median “E-score (-0.5 to 0.5)” near -0.043, cut for the highest 2% near 0.37. The sample holds the highest values, similar sequences and a random draw of the others, so the mix is not that of the screen.
# Biological target: T1, Upc2 (UniProt Q12151)
# T1 sequence: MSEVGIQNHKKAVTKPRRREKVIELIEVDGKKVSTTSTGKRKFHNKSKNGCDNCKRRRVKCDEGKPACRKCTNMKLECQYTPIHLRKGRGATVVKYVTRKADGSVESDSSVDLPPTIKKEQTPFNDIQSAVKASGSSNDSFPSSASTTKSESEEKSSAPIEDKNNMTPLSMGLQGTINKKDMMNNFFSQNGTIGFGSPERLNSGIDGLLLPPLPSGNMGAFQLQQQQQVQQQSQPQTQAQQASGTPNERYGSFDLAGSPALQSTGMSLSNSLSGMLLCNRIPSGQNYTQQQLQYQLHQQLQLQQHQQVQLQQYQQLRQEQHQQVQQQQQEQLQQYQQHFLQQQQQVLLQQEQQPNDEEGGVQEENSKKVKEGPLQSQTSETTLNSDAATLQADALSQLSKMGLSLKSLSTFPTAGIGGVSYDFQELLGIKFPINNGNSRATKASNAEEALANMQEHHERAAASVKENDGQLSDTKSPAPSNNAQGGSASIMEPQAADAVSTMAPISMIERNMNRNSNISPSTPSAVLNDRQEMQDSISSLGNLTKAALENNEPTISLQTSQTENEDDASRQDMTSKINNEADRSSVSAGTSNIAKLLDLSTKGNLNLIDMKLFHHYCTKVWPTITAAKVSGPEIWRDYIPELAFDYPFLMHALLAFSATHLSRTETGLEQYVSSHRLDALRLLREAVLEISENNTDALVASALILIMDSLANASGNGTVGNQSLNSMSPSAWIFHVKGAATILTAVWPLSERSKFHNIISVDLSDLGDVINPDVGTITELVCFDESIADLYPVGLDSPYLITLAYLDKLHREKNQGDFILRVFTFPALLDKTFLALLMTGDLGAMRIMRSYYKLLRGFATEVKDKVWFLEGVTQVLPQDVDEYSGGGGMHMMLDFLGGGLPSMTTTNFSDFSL
# Assay: PBM E-score (8-mer binding enrichment) (E-score (-0.5 to 0.5)); higher = stronger / more preferred TF binding
# Conditions: protein concentration: 200 nM; construct: GST-full length
# Procedure: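 Universal 'all 10-mer' protein binding microarrays (Agilent AMADID 015681) probed with GST-tagged S. cerevisiae TFs (full-length or DBD) made by in vitro transcription/translation (PURExpress), about 100-200 nM. Bound TF was detected with fluorescent anti-GST. Each ungapped 8-mer (which stands for itself and its reverse complement) is scored by the PBM enrichment score (E-score), a modified Wilcoxon-Mann-Whitney statistic from -0.5 to +0.5, computed with the Universal PBM Analysis Suite. Scale: above 0.35 generally sequence-specific binding.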
row,Sequence,PBM E-score
1,GGTCCACA,-0.166
2,CCACCGTA,0.399
3,TCCGACCA,0.0761
4,CGGCTGCC,-0.0671
5,GACAGTGA,-0.0168
6,AGTACACA,0.143
7,GATGAGGA,-0.0777
8,ACAGTCCT,-0.319
9,GCGCTTAA,0.173
10,CCGTATAC,0.475
11,CCCATACC,0.0537
12,ATTTCTAA,-0.105
13,CCTTACAA,-0.227
14,CGATTCGA,0.0594
15,ACGCTGGA,0.0743
16,GGTAAAGA,0.0863
17,CTCCACCA,-0.177
18,ATTTGCAA,0.0573
19,AACGACTT,0.305
20,AAACGATA,0.459
21,CGCATTTA,0.0301
22,CATGAGGC,-0.218
23,GATTCGGA,0.11
24,CTTTAAAG,-0.114
25,GATATGGA,0.047

row,Sequence,PBM E-score
1,GTCGTTCA,0.467
2,ATAAACTG,-0.0103
3,AAAACGAT,0.265
4,ACAAGGTA,0.104
5,CACGTATG,0.236
6,ACACGGTG,-0.0718
7,AATTCGTC,0.0116
8,ACAACTAC,-0.129
9,CGTACACC,0.382
10,CGGGAACA,0.184
11,CCGTACCG,0.389
12,CGTATAGA,0.48
13,CTGAAGAA,-0.299
14,AACCACAA,-0.077
15,ACCACCTG,-0.0336
16,AGTTAAGC,0.00193
17,GCCTTCGC,-0.106
18,CCTACGAA,0.228
19,TCGTACGA,0.471
20,AGTATGCC,-0.189
21,AGATATGC,-0.186
22,AACGATGA,0.387
23,AAACGGAG,0.34
24,CATCTAGA,0.0683
25,AGCTGAGA,-0.232

row,Sequence,PBM E-score
1,ACGAGCTA,0.394
2,ACACGACA,0.221
3,GAGTATAC,0.315
4,GGTGTGGA,0.00988
5,CGTTTACA,0.441
6,ACGTACGG,0.354
7,CCCGTACC,0.383
8,AACCCAAC,0.00517
9,GATCTCTA,-0.0508
10,ACACTGCA,-0.0747
11,ACGCATAA,0.172
12,ATCGCATA,0.318
13,ATTGGATG,0.03
14,AACGTACG,0.386
15,TCATACAA,0.0325
16,GCTATGCC,-0.282
17,CGTTCCAA,0.329
18,AGATAAAG,-0.0496
19,CTTCGTTC,0.457
20,ATTGTACC,0.115
21,GAAAGCCA,-0.231
22,ATATCTAG,-0.0547
23,GCGTACGA,0.448
24,ACCGATAT,0.0732
25,CGTAAAAC,0.389

row,Sequence,PBM E-score
1,CCGAGGTC,0.0232
2,CCGCAGCA,-0.267
3,AGCGTACC,0.212
4,CAACGAGG,0.278
5,ACCGAAAG,0.108
6,GCTGCAGC,-0.125
7,AAAGGATC,-0.127
8,ACTCGTTG,0.198
9,ACAATCCT,-0.183
10,GTAAGCGA,0.388
11,CAGAACGG,0.139
12,TCAGCCAA,-0.177
13,GTGTATAA,0.138
14,AAACGAAT,0.451
15,AGTCGTGA,-0.0656
16,TGCGGCAA,-0.127
17,ACGACGCC,0.306
18,AACCTCGA,0.0605
19,GGATCGCC,-0.0204
20,AGCAGACC,-0.0454
21,GGTTGTAC,0.154
22,GGTCGCAC,0.138
23,GTACGATA,0.445
24,CCCGTAAA,0.381
25,ACGACAGC,0.336

row,Sequence,PBM E-score
1,AACACAGA,-0.00201
2,ATTCGTTA,0.346
3,GCGTAAAA,0.302
4,CCTATGCC,-0.13
5,CAACCTCG,0.196
6,TCGACGAA,-0.018
7,AACGAGTG,0.414
8,CCTTGCGA,-0.195
9,ATTAACGG,0.185
10,AGAGCTAG,-0.113
11,AGGACTTG,-0.287
12,AGTACTAC,0.119
13,CGGGGGGC,0.063
14,CAAGACAA,-0.0401
15,CTGCTACC,-0.161
16,AAGGTTAT,-0.0588
17,AGCTGTAT,-0.0312
18,ACACTCAT,-0.233
19,CTTACGAC,0.406
20,GAACGGGC,0.291
21,CTATCGTA,0.43
22,ACGACGGG,0.415
23,ACACGACC,0.154
24,AAACGGGA,0.369
25,GGCGCAAC,0.00488

row,Sequence,PBM E-score
1,CTCGTAAG,0.43
2,ATACGAGA,0.482
3,CAGTACGC,0.037
4,CTGGTACA,-0.0228
5,GACGACTA,-0.171
6,CTACGATA,0.31
7,GGCCGTAC,0.389
8,ATATATAC,0.265
9,ATCGATCG,0.136
10,ACCCTCGA,-0.244
11,CCGTTTTA,0.118
12,ACAATAAT,0.0963
13,CCTAGGAG,-0.273
14,ACCTATCA,-0.11
15,AGAGCGTA,0.223
16,TACGAAGA,0.448
17,AAGTCGTA,0.416
18,AATCGAGT,0.0695
19,ACAGCTAT,-0.0224
20,ACTGTTCG,0.16
21,ATTTAACG,0.387
22,GTAAACTA,0.172
23,AACGAGAG,0.425
24,CCGCGTAC,0.324
25,CAAGATAG,-0.0974

row,Sequence,PBM E-score
1,AGCGTTAC,0.0438
2,GTTCTCCA,-0.109
3,CCCGTATC,0.339
4,ATTGTACG,0.428
5,GCTGTGTA,0.00184
6,GAGCGATA,0.218
7,ATTTGCTG,0.0559
8,ACGACAGT,0.37
9,CATCGATC,-0.0852
10,CCTGTACG,0.436
11,TCATCAGA,-0.187
12,GGTGACTA,-0.0935
13,CATCACTA,-0.183
14,TAATCGGA,0.155
15,CACGATGA,0.169
16,AAGTACGC,0.115
17,AAAGGGGC,-0.127
18,GAAGTGCA,-0.153
19,CATTCGTC,0.0696
20,ATTGCTGG,-0.0945
21,GTAAAGCA,0.223
22,AATGGAGT,-0.266
23,ATGTGAAT,0.12
